Assay results reported in PubChem BioAssay (NCI).
This is part of a sample that, as a whole, favours compounds with a hit. Of some 79,000 tested, about 15% had one in any assay. Values without a mark were called inactive. The source made the active and inactive calls. Cut-off read from the data, not from the text of the source: active = growth inhibition above about 70%; inactive = the rest.

How the values were obtained:
[1] = NCI Yeast Anticancer Drug Screen. Data for the rad52 strain (AID 147);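 note: 0% = growth of vehicle-treated control cultures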; details: S. cerevisiae rad52 mutant growth inhibition, stronger effect = higher value
Method in brief: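 Measured: yeast growth inhibition. System: strain with a defined DNA damage repair alteration. Reference: vehicle-treated control cultures.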

[2] = NCI Yeast Anticancer Drug Screen. Data for the wt1 strain (AID 149);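 note: 0% = growth of vehicle-treated wt1 cultures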; details: S. cerevisiae wt1 strain (SPY 50644) growth inhibition, stronger effect = higher value
Method in brief: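 The wt1 strain was treated with compounds, and growth was compared with vehicle-treated cultures to give inhibition.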

[3] = NCI Yeast Anticancer Drug Screen. Data for the rad50EPP+ strain (AID 151);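 note: 0% = growth of vehicle-treated control cultures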; details: S. cerevisiae rad50 mutant strain, stronger effect = higher value
Method in brief: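 One strain with a rad50 alteration (rad50EPP+) was compound-treated, its growth then compared to that of vehicle controls.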

[4] = NCI Yeast Anticancer Drug Screen. Data for the mgt1 strain (AID 153); details: S. cerevisiae mgt1 mutant growth inhibition, stronger effect = higher value
Method in brief: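 After exposure of the mgt1 yeast mutant to compound, growth was measured and reported as inhibition compared with vehicle controls.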

[5] = NCI Yeast Anticancer Drug Screen. Data for the rad50 strain (AID 155);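 note: 0% = growth of vehicle-only cultures of the same strain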; details: S. cerevisiae rad50 strain growth inhibition, stronger effect = higher value
Method in brief: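 Cells are treated with compound, grown, and their growth is then scored against vehicle-only cultures of the same repair-deficient yeast strain.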

[6] = NCI Yeast Anticancer Drug Screen. Data for the mec2-1 strain (AID 157); details: S. cerevisiae mec2-1 strain, stronger effect = higher value
Method in brief: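 Test agents were screened against the mec2-1 yeast strain, with defined DNA repair or cell cycle alteration. Growth was scored as inhibition against vehicle-only controls.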

[7] = NCI Yeast Anticancer Drug Screen. Data for the rad14 strain (AID 159);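 note: 0% = growth of vehicle-treated control cultures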; details: S. cerevisiae rad14 strain growth inhibition, stronger effect = higher value
Method in brief: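 Readout: yeast growth inhibition, referenced to vehicle-only cultures. Strain bears a defined alteration in DNA damage repair.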

[8] = NCI Yeast Anticancer Drug Screen. Data for the sgs1 mgt1 strain (AID 161);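 note: 0% = growth of cultures given vehicle only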; details: S. cerevisiae sgs1 mgt1 strain, stronger effect = higher value
Method in brief: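 Mutant yeast exposed to compound; growth scored against vehicle-only wells.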

[9] = NCI Yeast Anticancer Drug Screen. Data for the CLN2oe strain (AID 163);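 note: 0% = growth of vehicle-only control cultures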; details: S. cerevisiae CLN2oe strain, stronger effect = higher value
Method in brief: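 Here, growth inhibition in a cell-cycle-altered yeast strain after compound exposure was quantified against vehicle control growth.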

[10] = NCI Yeast Anticancer Drug Screen. Data for the cln2 rad14 strain (AID 165);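 note: 0% = growth equal to vehicle treated cultures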; details: S. cerevisiae cln2 rad14 strain, stronger effect = higher value
Method in brief: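 Growth of compound-exposed yeast (cln2 rad14 genotype) measured and expressed as inhibition relative to vehicle.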

[11] = NCI Yeast Anticancer Drug Screen. Data for the bub3 strain (AID 167); details: S. cerevisiae bub3 mutant strain, stronger effect = higher value
Method in brief: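 Part of a panel of yeast mutants defective in DNA damage repair or cell cycle regulation. Each strain is grown with compound, and inhibition is calculated relative to solvent-treated cultures.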

[12] = NCI Yeast Anticancer Drug Screen. Data for the wt2 strain (AID 169);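 note: 0% = growth of vehicle-treated yeast cultures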; details: S. cerevisiae wt2 strain growth inhibition, stronger effect = higher value
Method in brief: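 Genetically defined yeast strains from a DNA-repair/cell-cycle panel were used. Compound-exposed yeast growth was measured, and the inhibition was calculated relative to vehicle treatment.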

[13] = NCI Yeast Anticancer Drug Screen. Data for the mlh1 strain (AID 171);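 note: 0% = growth of vehicle-treated control cultures of the same strain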; details: S. cerevisiae mlh1 strain growth inhibition, stronger effect = higher value
Method in brief: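 Here the genetically defined yeast mutant is grown with each compound, and the extent to which its growth falls below that of vehicle-exposed cells is reported.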

[14] = NCI Yeast Anticancer Drug Screen. Data for the sgs1 strain (AID 173);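 note: 0% = growth of vehicle-only control cultures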; details: S. cerevisiae sgs1 mutant, stronger effect = higher value
Method in brief: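 Relative growth inhibition, referenced to vehicle, was determined in a yeast strain with a defined alteration affecting DNA damage repair or cell cycle control after compound exposure.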

[15] = NCI Yeast Anticancer Drug Screen. Data for the mlh1 rad18 strain (AID 175); details: S. cerevisiae mlh1 rad18 strain growth inhibition, stronger effect = higher value
Method in brief: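 In this whole-cell yeast screen, a strain with altered DNA damage repair is challenged with compound, and its growth is measured against matched vehicle-treated controls.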

[16] = NCI Yeast Anticancer Drug Screen. Data for the rad18 strain (AID 177); details: S. cerevisiae rad18 mutant growth inhibition, stronger effect = higher value
Method in brief: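 Screen uses a yeast strain with a defined lesion in DNA damage repair; compound effect is read as loss of growth compared to untreated vehicle cultures.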

[17] = at 5.0 µM (retest, dose inferred, filed as 0.5)
[18] = at 50.0 µM (retest, dose inferred, filed as 5.0)

SMILES: COc1ccc(C(C)c2cc3c(cc2OC(C)O)OCO3)cc1 (stereo not drawn)
- growth inhibition ([1]; at 1.2 µM): -2%
- growth inhibition ([1]; at 3.7 µM): -3%
- growth inhibition ([1]; at 11.0 µM): -1%
- growth inhibition ([1]; at 33.0 µM): 1%
- growth inhibition ([1]; at 100.0 µM): 89% (active)
- growth inhibition ([2]; at 1.2 µM): -2%
- growth inhibition ([2]; at 3.7 µM): -3%
- growth inhibition ([2]; at 11.0 µM): -4%
- growth inhibition ([2]; at 33.0 µM): -4%
- growth inhibition ([2]; at 100.0 µM): 88% (active)
- growth inhibition ([3]; at 1.2 µM): 0%
- growth inhibition ([3]; at 3.7 µM): 15%
- growth inhibition ([3]; at 11.0 µM): 15%
- growth inhibition ([3]; at 33.0 µM): 33%
- growth inhibition ([3]; at 100.0 µM): 36%
- growth inhibition ([4]; at 1.2 µM): -3%
- growth inhibition ([4]; at 3.7 µM): -2%
- growth inhibition ([4]; at 11.0 µM): -3%
- growth inhibition ([4]; at 33.0 µM): -2%
- growth inhibition ([4]; at 100.0 µM): 95% (active)
- growth inhibition ([5]; at 1.2 µM): -6%
- growth inhibition ([5]; at 3.7 µM): -46%
- growth inhibition [5, 17]: 4%
- growth inhibition ([5]; at 11.0 µM): 26%
- growth inhibition ([5]; at 33.0 µM): 3%
- growth inhibition [5, 18]: 11%
- growth inhibition ([5]; at 50.0 µM): 18.8%
- growth inhibition ([5]; at 100.0 µM): 96% (active)
- growth inhibition ([6]; at 1.2 µM): -3%
- growth inhibition ([6]; at 3.7 µM): -2%
- growth inhibition [6, 17]: 3%
- growth inhibition ([6]; at 11.0 µM): -1%
- growth inhibition ([6]; at 33.0 µM): -2%
- growth inhibition [6, 18]: 31%
- growth inhibition ([6]; at 50.0 µM): 0.2%
- growth inhibition ([6]; at 100.0 µM): 87% (active)
- growth inhibition ([7]; at 1.2 µM): -1%
- growth inhibition ([7]; at 3.7 µM): -2%
- growth inhibition ([7]; at 11.0 µM): -1%
- growth inhibition ([7]; at 33.0 µM): 4%
- growth inhibition ([7]; at 100.0 µM): 69%
- growth inhibition [8, 17]: 2%
- growth inhibition [8, 18]: 37%
- growth inhibition ([8]; at 50.0 µM): 58.5%
- growth inhibition ([9]; at 1.2 µM): 4%
- growth inhibition ([9]; at 3.7 µM): 1%
- growth inhibition ([9]; at 11.0 µM): 2%
- growth inhibition ([9]; at 33.0 µM): 1%
- growth inhibition ([9]; at 100.0 µM): 38%
- growth inhibition [10, 17]: 3%
- growth inhibition [10, 18]: 1%
- growth inhibition ([10]; at 50.0 µM): -31.5%
- growth inhibition ([11]; at 1.2 µM): 0%
- growth inhibition ([11]; at 3.7 µM): 6%
- growth inhibition [11, 17]: 7%
- growth inhibition ([11]; at 11.0 µM): 20%
- growth inhibition ([11]; at 33.0 µM): 43%
- growth inhibition [11, 18]: 52%
- growth inhibition ([11]; at 50.0 µM): 25.4%
- growth inhibition ([11]; at 100.0 µM): 64%
- growth inhibition ([12]; at 1.2 µM): 3%
- growth inhibition ([12]; at 3.7 µM): -1%
- growth inhibition ([12]; at 11.0 µM): -2%
- growth inhibition ([12]; at 33.0 µM): -2%
- growth inhibition ([12]; at 100.0 µM): 32%
- growth inhibition ([13]; at 1.2 µM): -2%
- growth inhibition ([13]; at 3.7 µM): -3%
- growth inhibition ([13]; at 11.0 µM): -1%
- growth inhibition ([13]; at 33.0 µM): 1%
- growth inhibition ([13]; at 100.0 µM): 92% (active)
- growth inhibition ([14]; at 1.2 µM): -3%
- growth inhibition ([14]; at 3.7 µM): -1%
- growth inhibition ([14]; at 11.0 µM): 5%
- growth inhibition ([14]; at 33.0 µM): 25%
- growth inhibition ([14]; at 100.0 µM): 92% (active)
- growth inhibition [15, 17]: -1%
- growth inhibition [15, 18]: 52%
- growth inhibition ([15]; at 50.0 µM): 50.6%
- growth inhibition ([16]; at 1.2 µM): -2%
- growth inhibition ([16]; at 3.7 µM): 4%
- growth inhibition ([16]; at 11.0 µM): 7%
- growth inhibition ([16]; at 33.0 µM): 18%
- growth inhibition ([16]; at 100.0 µM): 90% (active)
